According to the supplement of paper PMC10681739:

Legend:
[1] = biological target: T1, ETS1 (UniProt P14921); test: ETS1 binding intensity (PBM fluorescence), ETS1 alone (arbitrary fluorescence units); higher = stronger binding; conditions: ETS1 concentration 1 nM; RUNX1 concentration 0 nM
T1 sequence: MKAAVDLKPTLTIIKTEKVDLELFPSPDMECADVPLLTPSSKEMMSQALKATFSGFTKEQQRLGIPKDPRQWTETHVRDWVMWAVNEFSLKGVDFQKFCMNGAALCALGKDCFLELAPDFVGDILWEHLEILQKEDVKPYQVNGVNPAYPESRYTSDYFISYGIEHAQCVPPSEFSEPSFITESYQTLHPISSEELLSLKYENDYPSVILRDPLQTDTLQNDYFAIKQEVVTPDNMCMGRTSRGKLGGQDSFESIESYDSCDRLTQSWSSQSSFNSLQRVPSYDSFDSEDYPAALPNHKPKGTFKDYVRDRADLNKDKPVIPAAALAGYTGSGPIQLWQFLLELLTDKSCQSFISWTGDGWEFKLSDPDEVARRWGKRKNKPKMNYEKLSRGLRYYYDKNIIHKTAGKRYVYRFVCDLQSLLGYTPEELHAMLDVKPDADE

[2] = biological target: RUNX1 (UniProt Q01196); test: RUNX1 binding intensity (PBM fluorescence), RUNX1 alone (arbitrary fluorescence units); higher = stronger binding; conditions: RUNX1 concentration 2 nM; ETS1 concentration 0 nM
Description: (§1)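 Cooperative gcPBM on 36-bp genomic probes with neighbouring ETS1 and RUNX1 sites. Recombinant human RUNX1 (2 nM) was incubated alone or with ETS1 (25 nM) and detected with anti-RUNX1 antibody plus Alexa488 secondary. Values are medians over 4 replicate spots; the RUNX1+ETS1 data were normalised to the RUNX1-only data. The probes sit in constant array flanks that are not printed.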

[3] = biological target: RUNX1 (UniProt Q01196); test: RUNX1 binding intensity (PBM fluorescence) in presence of ETS1, normalised to RUNX1-only experiment (arbitrary fluorescence units); higher = stronger binding; conditions: RUNX1 concentration 2 nM; ETS1 concentration 25 nM
Description: as §1
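Throughout, for RUNX1 binding intensity (PBM fluorescence) in presence of ETS1, normalised to RUNX1-only experiment: Full-length recombinant human ETS1 or RUNX1 bound to double-stranded 36-bp genomic probes on microarrays, detected by protein-specific primary antibody and Alexa488 secondary, spot fluorescence as median of four replicate spots.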
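Throughout, for RUNX1 binding intensity (PBM fluorescence), RUNX1 alone: Full-length recombinant human RUNX1 bound to double-stranded 36-bp genomic probes on a high-density microarray, scored as Alexa488 fluorescence per spot via anti-RUNX1 antibody, median of four replicate spots.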

Chain of RUNX1 (Q01196 whole entry): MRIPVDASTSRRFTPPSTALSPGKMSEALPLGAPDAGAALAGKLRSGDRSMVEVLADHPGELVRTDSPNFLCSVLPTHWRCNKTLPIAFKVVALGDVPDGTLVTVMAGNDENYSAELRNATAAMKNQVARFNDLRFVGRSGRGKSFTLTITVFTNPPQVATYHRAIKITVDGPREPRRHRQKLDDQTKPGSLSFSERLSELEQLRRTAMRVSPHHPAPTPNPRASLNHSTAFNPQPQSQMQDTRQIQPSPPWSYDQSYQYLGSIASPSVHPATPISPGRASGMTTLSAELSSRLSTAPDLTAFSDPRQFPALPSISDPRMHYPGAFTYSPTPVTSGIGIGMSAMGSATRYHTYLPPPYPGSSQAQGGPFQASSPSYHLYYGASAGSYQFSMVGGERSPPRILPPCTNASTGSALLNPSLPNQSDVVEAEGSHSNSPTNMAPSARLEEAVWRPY

Row | Sequence | ETS1 binding intensity [1] | RUNX1 binding intensity [2] | RUNX1 binding intensity [3]
1 | CTCGCCCCATTTCCCGTAAATATCAGCCACAGACCA | 546 | 1350 | 1900
2 | AGTTGGTTCCTTCCGGTGGGTTTGTGGGTTTGGGGT | 1420 | 870 | 2390
3 | CCCATTTCCTGCTCTCCAGAGTTAACCACTGAAGTC | 815 | 1440 | 3490
4 | GCTAGACAGGAAACAGTGAGCTTCTGTGGGCAGGAG | 2770 | 758 | 1060
5 | TTACACAACAGGAAACTATGTTTAGCGGTTAATCCA | 2490 | 885 | 1580
6 | CCCGGCCACTTCCGCCTATTGCGGGCGTCGGCTAGG | 1440 | 745 | 4310
7 | GTGGGTTTAGGATATGGGTGTGGTTTCTAATTGTCT | 428 | 885 | 1020
8 | CTTAGCACTTCAGCCGGAAACCACAGCATACATTTC | 3980 | 1460 | 2310
9 | GATATGGCAGGAAGTAGGGCCTGGAAACCGCACGGC | 3390 | 954 | 2000
10 | AAGAGGAAGTCCCAAATTGCTTTTTAACCACCAACA | 522 | 849 | 888
11 | CGGCTGGCAGGAAGTGGCCACTTGAACCGCAGATGC | 4480 | 1190 | 3880
12 | CTCTCACTTCCCGTGTGAGAAAAACCACAGAAAAGC | 651 | 1890 | 4200
13 | GTGCTAGGACACAGGAAGCGATACCACAAAGAACAT | 3200 | 818 | 1790
14 | TCAATGACAGGAAGTTTTTAAACCACATACGGCTAA | 2780 | 904 | 1810
15 | GCTCTGCAGGATGTGGCTGTGACCGCAGTGAGGAGC | 1290 | 1520 | 7480
